Unmarked numbers belong to inactive results. The list shows a part of the results. Activity calls are given as the source filed them. Cut-off read from the data, not from the text of the source, unless noted: active = inhibition above about 25%; inactive = the rest.
Legend:
[1] = molecular target: Nuclear receptor coactivator 3 (Homo sapiens) (UniProt Q9Y6Q9); assay: SRC3 coactivator transcriptional activity inhibitors, confirmation, cell-based, luminescence, quadruplicate (AID 588792;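 active = mean inhibition over 43.08%, the solvent-only control mean plus 3 SD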;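 note: 0% = DMSO treated cells and 100% = gossypol at 36 µM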); conditions: HEK293 GAL4-SRC3 luciferase reporter, at 3.6 µM, hits give high values
[2] = test system: transactivating tegument protein VP16 (Human herpesvirus 1), Gal4-VP16 luciferase reporter; assay: VP16 transactivation inhibitors, counter-screen for SRC3 inhibitor project, cell-based, luminescence, high throughput (AID 588794; in the data active = inhibition above about 30%); conditions: mammalian cells, VP16-driven luciferase reporter luminescence; at 3.6 µM; hits give high values
[3] = molecular target: Nuclear receptor coactivator 1 (Homo sapiens) (UniProt Q15788); assay: SRC1 coactivator transcriptional activity inhibitors, confirmation, cell-based, luminescence, quadruplicate (AID 588820;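 active = mean inhibition above 46.68%, the untreated control wells mean plus 3 SD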;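 note: 0% = DMSO wells and 100% = gossypol 36 µM treated wells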); conditions: HEK293 GAL4-SRC1 luciferase reporter, at 3.6 µM, hits give high values
Chain of Nuclear receptor coactivator 1 (Homo sapiens) (Q15788 whole entry, looked up, the tested form may be a part): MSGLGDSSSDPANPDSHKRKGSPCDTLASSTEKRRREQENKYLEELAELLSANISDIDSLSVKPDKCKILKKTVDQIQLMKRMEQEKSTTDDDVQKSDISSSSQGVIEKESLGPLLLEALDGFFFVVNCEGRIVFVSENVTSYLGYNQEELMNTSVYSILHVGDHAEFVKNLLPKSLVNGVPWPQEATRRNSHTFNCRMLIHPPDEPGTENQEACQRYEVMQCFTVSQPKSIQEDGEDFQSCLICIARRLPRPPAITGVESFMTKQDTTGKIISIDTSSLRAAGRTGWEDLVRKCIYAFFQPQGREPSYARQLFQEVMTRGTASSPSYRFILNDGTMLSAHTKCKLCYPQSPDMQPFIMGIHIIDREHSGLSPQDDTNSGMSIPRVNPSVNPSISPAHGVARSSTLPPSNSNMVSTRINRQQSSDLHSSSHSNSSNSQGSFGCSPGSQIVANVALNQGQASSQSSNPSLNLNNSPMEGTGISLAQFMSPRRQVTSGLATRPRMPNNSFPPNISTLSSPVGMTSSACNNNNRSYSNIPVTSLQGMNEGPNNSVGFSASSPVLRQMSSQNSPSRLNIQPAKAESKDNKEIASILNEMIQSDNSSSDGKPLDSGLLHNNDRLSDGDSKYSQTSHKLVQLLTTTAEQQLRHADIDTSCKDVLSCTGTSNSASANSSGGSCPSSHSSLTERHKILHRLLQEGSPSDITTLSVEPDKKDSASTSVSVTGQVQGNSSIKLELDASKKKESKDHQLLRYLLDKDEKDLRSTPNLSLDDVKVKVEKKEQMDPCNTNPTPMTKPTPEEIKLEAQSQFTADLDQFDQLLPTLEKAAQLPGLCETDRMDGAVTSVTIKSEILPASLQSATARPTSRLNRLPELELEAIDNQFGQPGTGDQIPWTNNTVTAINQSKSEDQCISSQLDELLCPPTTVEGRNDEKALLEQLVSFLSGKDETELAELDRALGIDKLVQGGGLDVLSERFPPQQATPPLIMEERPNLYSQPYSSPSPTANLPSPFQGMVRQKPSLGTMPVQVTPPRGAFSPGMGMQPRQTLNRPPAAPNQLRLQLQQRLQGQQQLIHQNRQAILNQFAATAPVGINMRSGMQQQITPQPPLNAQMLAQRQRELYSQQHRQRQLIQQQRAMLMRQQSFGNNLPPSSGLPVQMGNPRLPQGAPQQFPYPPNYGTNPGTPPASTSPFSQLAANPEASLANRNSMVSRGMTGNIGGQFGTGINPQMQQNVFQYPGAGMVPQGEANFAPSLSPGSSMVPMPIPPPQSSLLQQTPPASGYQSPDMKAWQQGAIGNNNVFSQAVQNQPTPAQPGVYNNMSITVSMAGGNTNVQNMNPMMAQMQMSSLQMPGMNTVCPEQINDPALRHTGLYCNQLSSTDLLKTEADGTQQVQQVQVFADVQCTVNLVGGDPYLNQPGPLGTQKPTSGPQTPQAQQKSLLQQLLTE

[4] = VP16 transactivation inhibitors, counter-screen for SRC1 inhibitor project, cell-based, luminescence, high throughput (AID 588824); conditions: cell-based VP16 transactivation luciferase luminescence; at 3.6 µM; hits give high values
[5] = StAR promoter reporter inhibitors, counter-screen for LRH-1 inverse agonist project, cell-based, luminescence, high throughput (AID 651611; in the data active = inhibition above about 28%); conditions: StAR promoter luciferase reporter counterscreen, at 3.6 µM, hits give high values
[6] = molecular target: Nuclear receptor subfamily 5 group A member 2 (Homo sapiens) (UniProt O00482); assay: LRH-1 (NR5A2) inverse agonists, retest, confirmation, cell-based, luminescence (AID 651613; in the data active = inhibition above about 42%;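 note: HEK293T cells co-transfected with LRH-1 and StAR promoter luciferase reporter; 0% = vehicle wells and 100% = parental cells lacking receptor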); conditions: cell-based LRH-1 luciferase reporter, inverse agonism; at 3.6 µM; hits give high values
Chain of Nuclear receptor subfamily 5 group A member 2 (Homo sapiens) (O00482 whole entry, looked up): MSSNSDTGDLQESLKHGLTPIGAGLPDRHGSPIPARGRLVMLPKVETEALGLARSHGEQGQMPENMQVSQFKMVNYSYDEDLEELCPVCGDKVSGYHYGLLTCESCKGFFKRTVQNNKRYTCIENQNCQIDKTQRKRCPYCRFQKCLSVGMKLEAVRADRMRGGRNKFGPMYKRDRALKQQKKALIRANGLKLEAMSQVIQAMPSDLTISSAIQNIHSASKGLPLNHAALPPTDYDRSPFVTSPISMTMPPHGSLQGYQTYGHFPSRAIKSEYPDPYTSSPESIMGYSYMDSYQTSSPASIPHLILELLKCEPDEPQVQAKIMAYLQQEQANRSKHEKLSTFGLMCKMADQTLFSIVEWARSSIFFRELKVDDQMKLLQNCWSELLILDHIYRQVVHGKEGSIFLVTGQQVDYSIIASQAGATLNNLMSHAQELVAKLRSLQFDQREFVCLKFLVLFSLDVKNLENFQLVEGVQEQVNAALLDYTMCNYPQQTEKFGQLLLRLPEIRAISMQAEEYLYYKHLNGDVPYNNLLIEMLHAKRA

[7] = molecular target: Steroidogenic factor 1 (Homo sapiens) (UniProt Q13285); assay: SF1 (NR5A1) inverse agonists, counter-screen for LRH-1 inverse agonist project, cell-based, luminescence, high throughput (AID 651614; in the data active = inhibition above about 44%;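 note: cells cotransfected with StAR promoter reporter and SF1 expression vector; 0% = vehicle on cells with receptor and 100% = vehicle on cells lacking receptor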); conditions: cell-based SF1 luciferase reporter, at 3.6 µM, hits give high values
Chain of Steroidogenic factor 1 (Homo sapiens) (Q13285 whole entry, looked up, the tested form may be a part): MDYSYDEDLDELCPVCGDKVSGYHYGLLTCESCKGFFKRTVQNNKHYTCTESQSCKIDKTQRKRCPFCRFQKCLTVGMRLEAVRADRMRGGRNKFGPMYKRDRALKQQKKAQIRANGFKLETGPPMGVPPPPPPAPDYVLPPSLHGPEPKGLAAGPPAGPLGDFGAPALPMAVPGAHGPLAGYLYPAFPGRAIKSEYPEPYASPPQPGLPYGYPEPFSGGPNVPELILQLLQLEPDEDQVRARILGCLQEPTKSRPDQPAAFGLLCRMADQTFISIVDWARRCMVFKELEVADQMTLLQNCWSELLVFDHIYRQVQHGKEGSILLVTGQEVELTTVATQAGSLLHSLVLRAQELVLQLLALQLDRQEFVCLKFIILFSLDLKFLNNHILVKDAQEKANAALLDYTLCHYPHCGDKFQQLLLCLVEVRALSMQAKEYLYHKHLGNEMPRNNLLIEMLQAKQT

[8] = VP16 transactivation reporter inhibitors, counter-screen for LRH-1 inverse agonist project, cell-based, luminescence, high throughput (AID 651615; in the data active = inhibition above about 33%); conditions: Gal4-VP16 luciferase reporter cells, at 3.6 µM, hits give high values
[9] = Gal4-VP16 luciferase reporter inhibitors, counter-screen for COUP-TFII antagonist project, cell-based, luminescence, HEK293 (AID 687007; in the data active = inhibition above about 13%); conditions: at 8.5 µM, hits give high values
[10] = molecular target: COUP transcription factor 2 (Homo sapiens) (UniProt P24468); assay: NR2F2 transcriptional activity inhibitors, confirmation, cell-based, luciferase reporter, HEK293, triplicate (AID 687008;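 active = mean inhibition over three repeats above a set limit taken from the earlier primary screen, cut at about 38% in these data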;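 note: 100% = cells given the luciferase reporter alone without the COUP-TF2 vector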); conditions: HEK293 NGFI-A luciferase reporter, luminescence; at 8.5 µM; hits give high values
Chain of COUP transcription factor 2 (Homo sapiens) (P24468 whole entry, looked up): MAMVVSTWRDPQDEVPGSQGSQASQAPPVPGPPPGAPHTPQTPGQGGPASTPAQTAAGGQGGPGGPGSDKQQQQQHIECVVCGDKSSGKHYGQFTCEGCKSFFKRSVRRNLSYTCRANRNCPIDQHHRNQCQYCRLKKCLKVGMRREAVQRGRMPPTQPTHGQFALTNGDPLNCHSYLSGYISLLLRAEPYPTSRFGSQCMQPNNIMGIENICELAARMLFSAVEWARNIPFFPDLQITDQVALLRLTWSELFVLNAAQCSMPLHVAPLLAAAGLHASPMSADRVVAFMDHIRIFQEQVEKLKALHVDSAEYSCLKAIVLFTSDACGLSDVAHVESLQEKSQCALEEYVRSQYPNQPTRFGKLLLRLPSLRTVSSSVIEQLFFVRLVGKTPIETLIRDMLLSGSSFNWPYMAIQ

[11] = test system: transactivating tegument protein VP16 (Human herpesvirus 1); assay: VP16 transactivation reporter inhibitors, counter-screen for SRC2 inhibitor project, cell-based, luminescence, single concentration (AID 652007; in the data active = inhibition above about 36%); conditions: cell-based VP16 transactivation luciferase reporter, at 8.9 µM, hits give high values
[12] = molecular target: Nuclear receptor coactivator 2 (Homo sapiens) (UniProt Q15596); assay: SRC2 coactivator transcriptional activity inhibitors, confirmation, cell-based, luminescence, HEK293, triplicate (AID 652008;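 active = mean inhibition above 46.5%, the solvent-only control mean plus 3 SD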;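 note: 0% = DMSO-treated cells and 100% = Gossypol at 36 µM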); conditions: HEK293 GAL4-SRC2 luciferase reporter, at 8.9 µM, hits give high values
Chain of Nuclear receptor coactivator 2 (Homo sapiens) (Q15596 whole entry, looked up, the tested form may be a part): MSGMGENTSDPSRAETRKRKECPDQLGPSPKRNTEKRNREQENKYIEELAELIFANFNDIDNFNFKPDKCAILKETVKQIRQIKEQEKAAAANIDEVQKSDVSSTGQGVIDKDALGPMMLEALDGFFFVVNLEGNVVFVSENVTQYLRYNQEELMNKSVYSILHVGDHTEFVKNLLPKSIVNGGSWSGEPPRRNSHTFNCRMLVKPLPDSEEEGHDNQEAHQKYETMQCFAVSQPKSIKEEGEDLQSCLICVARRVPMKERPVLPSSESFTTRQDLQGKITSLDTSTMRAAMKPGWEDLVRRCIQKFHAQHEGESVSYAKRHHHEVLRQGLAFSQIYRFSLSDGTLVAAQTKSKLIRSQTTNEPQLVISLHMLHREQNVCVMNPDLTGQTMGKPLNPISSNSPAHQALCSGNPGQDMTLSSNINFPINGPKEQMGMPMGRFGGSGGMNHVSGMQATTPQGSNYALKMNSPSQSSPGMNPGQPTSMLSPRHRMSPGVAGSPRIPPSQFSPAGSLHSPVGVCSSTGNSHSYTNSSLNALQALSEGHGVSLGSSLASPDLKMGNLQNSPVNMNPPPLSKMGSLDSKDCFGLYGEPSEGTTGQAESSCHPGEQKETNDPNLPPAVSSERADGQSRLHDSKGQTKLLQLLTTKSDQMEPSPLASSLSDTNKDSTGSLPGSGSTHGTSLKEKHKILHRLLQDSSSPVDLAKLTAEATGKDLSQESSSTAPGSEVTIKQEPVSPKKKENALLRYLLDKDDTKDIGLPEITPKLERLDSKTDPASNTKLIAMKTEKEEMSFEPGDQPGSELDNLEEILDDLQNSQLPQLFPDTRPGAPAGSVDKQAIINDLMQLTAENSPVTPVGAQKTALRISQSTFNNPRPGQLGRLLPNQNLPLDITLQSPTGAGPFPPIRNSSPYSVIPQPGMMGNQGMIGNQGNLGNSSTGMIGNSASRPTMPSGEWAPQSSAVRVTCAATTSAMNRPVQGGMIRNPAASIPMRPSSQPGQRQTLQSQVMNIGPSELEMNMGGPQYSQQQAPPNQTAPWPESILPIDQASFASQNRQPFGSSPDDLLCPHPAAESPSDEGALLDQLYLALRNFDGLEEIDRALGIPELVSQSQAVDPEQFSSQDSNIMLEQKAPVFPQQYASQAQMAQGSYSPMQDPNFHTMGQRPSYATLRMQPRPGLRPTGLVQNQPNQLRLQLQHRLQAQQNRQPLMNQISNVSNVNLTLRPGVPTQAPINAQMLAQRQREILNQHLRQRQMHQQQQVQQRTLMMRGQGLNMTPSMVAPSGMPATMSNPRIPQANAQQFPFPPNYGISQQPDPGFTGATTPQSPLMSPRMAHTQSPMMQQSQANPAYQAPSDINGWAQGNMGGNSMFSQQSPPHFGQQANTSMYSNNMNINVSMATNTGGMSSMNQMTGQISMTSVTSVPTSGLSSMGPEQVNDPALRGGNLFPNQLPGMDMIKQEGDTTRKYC

Compound | inhibition [1] | inhibition [2] | inhibition [3] | inhibition [4] | inhibition [5] | inhibition [6] | inhibition [7] | inhibition [8] | inhibition [9] | inhibition [10] | inhibition [11] | inhibition [12]
COC1C(O)C(C)OC(OC2CCC3(C=O)C(CCC4C3CCC3(C)C(C5=CC(=O)OC5)CCC43O)C2)C1O (stereo not drawn) | 96.8% (active) | 89.2% (active) | 81.5% (active) | 88.7% (active) | 93.6% (active) | 110% (active) | 97.2% (active) | 93% (active) | 51% (active) | 76.3% (active) | – | –
O=C1CN=C(c2ccc[nH]2)c2cc(Cl)ccc2N1 | 76% (active) | 57.9% (active) | 53.3% (active) | 57.5% (active) | – | – | – | – | – | – | 30.2% | 44%
N#CC1c2ccccc2-n2nncc2CN1Cc1cc(Cl)cc(Cl)c1 (stereo not drawn) | 92.8% (active) | 84.7% (active) | 79.7% (active) | 90.4% (active) | 90.5% (active) | 106% (active) | 94.1% (active) | 94.3% (active) | – | – | 82.2% (active) | 84.5% (active)
C=C1C(=O)O[C@@H]2C[C@@H](C)[C@@H]3C=CC(=O)[C@@]3(C)[C@@H](O)[C@H]12 | 42.1% | 92.5% (active) | – | 91.7% (active) | – | – | – | – | – | – | 96% (active) | 93.7% (active)
N#Cc1cn(C2OC(CO)C(O)C2O)c2ncnc(N)c12 (stereo not drawn) | 81.4% (active) | 91.3% (active) | -24% | 89.7% (active) | 82% (active) | 107% (active) | 94.1% (active) | 91% (active) | – | – | 30.4% | 48.3% (active)
CC(N)C(=O)NC1C2C(=C(O)CC(O)C2O)C(=O)OC1(C)C(Cl)Cl (stereo not drawn) | 98.8% (active) | 96.8% (active) | 88.6% (active) | 96.8% (active) | 96.4% (active) | 110% (active) | 98.5% (active) | 98.3% (active) | – | – | 77.2% (active) | 74.3% (active)
C=Cc1cc(OC)c2c(c1)c(=O)oc1c2cc(OC)c2c(O)ccc(C3OC(C)C(O)C(C)(O)C3O)c21 (stereo not drawn) | 46.1% (active) | 88.3% (active) | -23.3% | 88% (active) | – | – | – | – | – | – | 42.7% (active) | -166%
CC1OC(OC2CC(O)C3(CO)C4C(O)CC5(C)C(C6=CC(=O)OC6)CCC5(O)C4CCC3(O)C2)C(O)C(O)C1O (stereo not drawn) | 97.2% (active) | 89.1% (active) | 80.3% (active) | 87.2% (active) | – | 109% (active) | 96% (active) | 93.5% (active) | – | – | 70.9% (active) | 54% (active)
CC12CCC(O)CC1CCC1C2CCC2(C)C(C3=CC(=O)OC3)CCC12O (stereo not drawn) | 97.6% (active) | 87.9% (active) | 70.6% (active) | 87.4% (active) | 95.7% (active) | 110% (active) | 98.2% (active) | 89% (active) | – | – | 58.5% (active) | 23.6%
CC12CCC3C(CCC4(O)CC(O)CCC34C=O)C1(O)CCC2C1=CC(=O)OC1 (stereo not drawn) | 90% (active) | 67.4% (active) | 14.4% | 67.5% (active) | – | 109% (active) | 96.2% (active) | – | – | – | – | –
CC(=O)OC1CC2OC3C=C(C)CCC3(C)C1(C)C21CO1 (stereo not drawn) | 98.2% (active) | 95.5% (active) | 94.2% (active) | 95.1% (active) | 95.2% (active) | 111% (active) | 98% (active) | 96.8% (active) | – | – | 82.5% (active) | 76.1% (active)
C[C@]12CC[C@H]3[C@@H](CC[C@]4(O)C[C@@H](O)CC[C@]34C=O)[C@@]1(O)CC[C@@H]2C1=CC(=O)OC1 | 92.8% (active) | 81.1% (active) | 46.8% (active) | 79.7% (active) | – | 110% (active) | 98.7% (active) | – | – | – | – | –
CCC(C)C1NC(=O)C(NC(=O)C(CC(C)C)N(C)C(=O)C2CCCN2C(=O)C(C)O)C(C)OC(=O)C(Cc2ccc(OC)cc2)N(C)C(=O)C2CCCN2C(=O)C(CC(C)C)NC(=O)[C@H](C)C(=O)[C@H](C(C)C)OC(=O)CC1O (stereo partly drawn) | 99.5% (active) | 98.2% (active) | 98.5% (active) | 98.1% (active) | 96.4% (active) | 111% (active) | 98.4% (active) | 99% (active) | – | – | 82.2% (active) | 79.6% (active)
CC(=O)OCC12CC(OC(=O)CC(C)C)C(C)=CC1OC1C(O)C(OC(C)=O)C2(C)C12CO2 (stereo not drawn) | 95.1% (active) | 91.9% (active) | 88.5% (active) | 88.9% (active) | 97% (active) | 110% (active) | 98.3% (active) | 97.8% (active) | – | – | 79.1% (active) | 75.4% (active)
CC1=CC2OC3CC4OC(=O)C=CC=CC(C(C)O)OCC(O)C(C)CC(=O)OCC2(CC1O)C4(C)C31CO1 (stereo not drawn) | 98.7% (active) | 98.2% (active) | 97.4% (active) | 97.9% (active) | 96.3% (active) | 108% (active) | 96% (active) | 97.5% (active) | – | – | 79.8% (active) | 70.1% (active)
